Assay results published in PubChem BioAssay (Tox21).
Where “and” joins values, the source holds several entries; their conditions need not be identical. Equal values may be shown once. Records with an inconclusive call do not appear. Some structures have more than one record in an assay (separate samples or runs), and their calls can disagree. Calls of active or inactive are those of the source. Unless noted, calls follow the shape of the dose curve; as a rule, active = well fitted curve in the direction sought with a large enough effect in the repeat runs; inconclusive = weak or mixed curves; inactive = no such curve, though single readings can be large; an effect the other way counts as inactive or inconclusive.

Assays:
[1] = qHTS assay to identify small molecule agonists of the hypoxia (HIF-1) signaling pathway - cell viability counter screen (AID 1224844; calls by dose curve; also: nearly all actives have a fitted effect of over 50% in size; also: potency is read from the fitted curve at half-maximal effect)
Procedure, shortened: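 Viability counter screen: HRE-bla ME-180 cells plated 5 hrs before compound addition, treated 17 hrs at 37C and 5% CO2, then CellTiter-Glo added after the FRET reporter read; luminescence after 30 min.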

[2] = qHTS assay to identify small molecule agonists of H2AX (AID 1224845; active = well fitted activation curve with a large enough effect in the signal ratio in the repeat runs, not every such curve was filed as active; the % refers to the signal ratio; also: potency is read from the fitted curve at half-maximal effect)
Procedure, shortened: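 Wild-type CHO-K1 cells plated overnight, then exposed 3 hr at 37C to compounds at 15 concentrations (0.76% DMSO). Lysed, then HTRF anti-pH2AX(S139)-cryptate/anti-H2AX-d2 detection after 24 hr at room temperature; emissions 665 and 620 nm.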

[3] = qHTS assay to identify small molecule antagonists of the estrogen related receptor (ERR) signaling pathway from Tox21 library (AID 1224848); also: nearly all actives have a fitted effect of over 50% in size; also: potency is read from the fitted curve at half-maximal effect
Procedure, shortened: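 First, 2,000 ERR cells per well were plated and held 6 h at 37 C/5% CO2. Next, compounds in DMSO were pinned in and left 18 h at 37 C. Finally, ONE-Glo was added and luminescence read after 30 min at room temperature.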

[4] = qHTS assay to identify small molecule agonists of the estrogen related receptor (ERR) signaling pathway from Tox21 library (AID 1224849; calls by dose curve; also: nearly all actives have a fitted effect of over 15% in size); conditions: ERR reporter cell line, ONE-Glo luciferase, 18 h; at 92.4 µM (top of the series) unless noted
Procedure, shortened: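 Quantitative HTS in agonist format: NTP ERR cell line, compounds transferred in DMSO after 6 h plating, 18 h incubation at 37 C, ONE-Glo luminescence endpoint.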

[5] = qHTS RealTime-Glo MT Cell Viability Assay in HEK293 cells - 32 hour (AID 1224868); also: nearly all actives have a fitted effect of over 50% in size; also: potency is read from the fitted curve at half-maximal effect
Procedure, shortened: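 Assay medium contained NanoLuc luciferase plus cell-permeant prosubstrate, added with HEK293 cells at 600 cells/well. After 5 h at 37 C/5% CO2 compounds were added; plates stayed at 37 C for 40 h with serial luminescence reads.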

[6] = A CellTox Green Cytotoxicity Assay to monitor cytotoxicity in HEK293 cells - 0 hour (AID 1224869); also: nearly all actives have a fitted effect of over 50% in size
Procedure, shortened: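 Dead-cell fluorescence measured kinetically: asymmetric cyanine dye, HEK293, 600 cells/well, 5 h settle, 23 nL cpd/DMSO, 37 C, reads 0–40 h every 8 h.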

[7] = qHTS RealTime-Glo MT Cell Viability Assay in HepG2 cells - 40 hour (AID 1224870); also: nearly all actives have a fitted effect of over 50% in size; also: potency is read from the fitted curve at half-maximal effect
Procedure, shortened: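 HepG2 cells mixed with RealTime-Glo MT reagents (NanoLuc plus cell-permeant prosubstrate) were seeded at 600 cells/well, incubated 5 h at 37 C/5% CO2, then pinned with compounds in DMSO; nonlytic luminescence tracked viability during 40 h treatment.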

[8] = qHTS assay to identify small molecule agonists of H2AX - cell viability counter screen (AID 1224847; calls by dose curve; also: nearly all actives have a fitted effect of over 30% in size; also: potency is read from the fitted curve at half-maximal effect)
Procedure, shortened: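 Counter-screen for viability: CellTiter-Glo ATP luminescence read after 3 h compound treatment (15-point titration, 0.76% DMSO final) of CHO-K1 cells at 37C, with 30 min room-temperature reagent incubation.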

[9] = qHTS RealTime-Glo MT Cell Viability Assay in HepG2 cells - 24 hour (AID 1224867); also: nearly all actives have a fitted effect of over 50% in size; also: potency is read from the fitted curve at half-maximal effect
Procedure, shortened: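 qHTS, HepG2, 600 cells/well, RealTime-Glo (NanoLuc + prosubstrate) added with cells; 5 h preincubation; DMSO compound addition; 37 C; luminescence at 0/8/16/24/32/40 h.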
% is scaled to controls: 0 for no effect and ±100 for the full control effect.

Row | Compound | Potency [1] | Potency [2] | Potency [3] | activity change, positive = activation [4] | Potency [5] | Potency [6] | Potency [7] | Potency [8] | Potency [9]
1 | C=CC(=O)OCCn1c(=O)n(CCOC(=O)C=C)c(=O)n(CCOC(=O)C=C)c1=O | 12.3 µM (active) | 25.3 µM (active) | inactive | -78.2% (inactive) | 11 µM (active) | inactive | 19.5 µM (active) |  | 
2 | CCCCCCCCn1sc(Cl)c(Cl)c1=O | 6.16 µM (active) | inactive |  |  | 3.89 µM (active) | inactive | 6.92 µM (active) | 8 µM (active) | 4.9 µM (active)
3 | O=C1C=CC(=O)N1c1ccc(Cc2ccc(N3C(=O)C=CC3=O)cc2)cc1 | 11 µM (active) | inactive |  |  | 11 µM (active) | inactive | 15.5 µM (active) | 50.5 µM (active) | 12.3 µM (active)
4 | CCOC(=O)O[C@H](C)OC(=O)c1ccc2c(c1)cc(C(=O)NC1CCN(C(C)C)CC1)n2Cc1cc(-c2ccc(Cl)s2)on1 | 28.9 µM (active) | 42 µM (active) |  |  | 11.5 µM (active) | inactive | 10.2 µM (active) | 37.5 µM (active) | 11.5 µM (active)
5 | CCCCCCCCCCCCCC[P+](CCCC)(CCCC)CCCC (tested in a mixture with another compound) | 15.6 µM (active) |  |  |  | 0.553 µM (active) | inactive | 19.6 µM (active) | 3.6 µM (active) | 19.6 µM (active)
6 | Cc1cc(O)c(C(C)(C)C)cc1Sc1cc(C(C)(C)C)c(O)cc1C | 9.75 µM (active) |  | 13.7 µM (active) | -80.3% (inactive) | 21.8 µM (active) | inactive | 48.9 µM (active) | 17.9 µM (active) | 43.6 µM (active)
7 | CC(C)CCCCCCCCCCCCCCC(=O)O | 17.4 µM (active) |  |  |  |  | inactive | inactive | 1.6 µM (active) | inactive
8 | CCCCCCCC/C=C\CCCCCCCCOCCO | 28.4 µM (active) |  |  |  | 3.19 µM (active) | inactive | inactive | 65.6 µM (active) | 
9 | N=C1N=C(N)c2cc3ccccc3cc21 | 15.5 µM (active) |  | 68.6 µM (active) | 2.31% (active) | 19.5 µM (active) | inactive | 24.5 µM [cytotoxic] (active) | 127 µM (active) | 
10 | CNc1ccc(O)cc1 | 21.8 µM (active) |  |  | -69.6% (inactive) | 12.3 µM (active) | inactive |  | 101 µM (active) | 
11 | Clc1ccccc1C(c1ccccc1)(c1ccccc1)n1ccnc1 | 21.9 µM (active) |  | 3.86 µM (active) and 11.9 µM (active) |  | 21.9 µM (active) and 6.74 µM (active) |  | 24.5 µM (active) and inactive | 40.1 µM (active) and inactive | 21.9 µM (active) and inactive
12 | [Cl][Bi]([Cl])([c]1ccccc1)([c]1ccccc1)[c]1ccccc1 | 19.4 µM (active) |  |  |  | 2.44 µM (active) | inactive | 7.71 µM (active) | 35.5 µM (active) | 6.88 µM (active)
13 | O=S1(=O)CC(Cl)(Cl)C(Cl)(Cl)C1 | 3.89 µM (active) |  | 15.4 µM (active) | -79.8% (inactive) |  | inactive | 6.16 µM (active) | 25.3 µM (active) | 6.92 µM (active)
14 | OC1(c2ccc(Cl)c(C(F)(F)F)c2)CCN(CCCC(c2ccc(F)cc2)c2ccc(F)cc2)CC1 | 6.74 µM (active) |  | 8.41 µM (active) | -71.9% [at 42.5 µM] (inactive) | 9.52 µM (active) | inactive | 9.52 µM (active) | 55.2 µM (active) | 9.52 µM (active)
15 | CCCCCCCCCOC(=O)c1ccc(O)cc1 | 54.2 µM (active) |  |  |  | 38.3 µM (active) | inactive | inactive | 99.3 µM (active) | 
16 | CCCCCCCCCCCCCCCC(=O)OC[C@H](O)[C@H]1OC(=O)C(O)=C1O | 54.9 µM (active) |  |  | -29.6% (inactive) | inactive | inactive | inactive | inactive | inactive
17 | CCCCCCCC[P+](CCCCCCCC)(CCCCCCCC)CCCCCCCC | 3.45 µM (active) |  | 0.108 µM (active) | -78.2% (inactive) | 0.434 µM (active) |  | 10.9 µM (active) | 7.95 µM (active) | 
18 | Nc1cc(C(F)(F)F)ccc1S | inactive |  |  | -31.1% [at 42.5 µM] (inactive) | inactive |  | inactive | inactive | inactive
19 | O=C(OCC1CO1)C1CCCCC1C(=O)OCC1CO1 (stereo unspecified) | inactive |  |  | -46.8% (inactive) |  | inactive | inactive | inactive | inactive
20 | Cc1cc(O)c2ccccc2c1O | 13.4 µM (active) |  | 13.3 µM (active) | -47.1% [at 42.5 µM] (inactive) | 8.49 µM (active) | inactive | 13.4 µM (active) | 5.52 µM (active) | 13.4 µM (active)
21 | CCCCc1oc2ccc(NS(C)(=O)=O)cc2c1C(=O)c1ccc(OCCCN(CCCC)CCCC)cc1 | 15.1 µM (active) |  | 16.8 µM (active) | -64.5% [at 42.5 µM] (inactive) | 9.52 µM (active) | inactive | 9.52 µM (active) | 43.8 µM (active) | 
